Screens (PubChem BioAssay)
rCAG binder: binds r(CAG) RNA repeats; r(CAG) RNA repeat, TO-PRO-1 dye displacement fluorescence; inhibition, % at 3 µM; 370,000 tested, 1.3% active; AID 651821;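 active = inhibition above the plate cutoff, the mean of all test compounds on that plate plus 3 SD, cut at about 35% in these data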;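 note: higher means more dye released from RNA so lower well fluorescence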
ABHD5 PLIN5 PPI: blocks binding of human ABHD5 to perilipin-5. inhibition, % at 4 µM. Split G. princeps luciferase complementation, luminescence, 4 h. Q00G26+Q8WTS1. 360,000 tested, 0.78% active;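 active = inhibition above the mean inhibition across every tested compound plus 3 SD, cut at about 22% in these data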
PRMT1 FP inh: blocks human protein arginine methyltransferase 1. recombinant PRMT1, activity-based probe fluorescence polarization. inhibition, % at 2.79 µM. 370,000 tested, 1.3% active. AID 652257;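 active = inhibition above about 21% made by adding two undisclosed values, limit read from the data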
Rtt109 Vps75: inhibitors of Candida albicans Rtt109/Vps75 histone acetyltransferase. Q5AAJ8. purified Rtt109/Vps75, ThioGlo CoA-SH fluorescence, 4 h. inhibition, % at 34.9 µM. 330,000 tested, 0.16% active. AID 540336;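 active = inhibition of at least 50% in every replicate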
Target sequence (Q5AAJ8 whole entry, looked up): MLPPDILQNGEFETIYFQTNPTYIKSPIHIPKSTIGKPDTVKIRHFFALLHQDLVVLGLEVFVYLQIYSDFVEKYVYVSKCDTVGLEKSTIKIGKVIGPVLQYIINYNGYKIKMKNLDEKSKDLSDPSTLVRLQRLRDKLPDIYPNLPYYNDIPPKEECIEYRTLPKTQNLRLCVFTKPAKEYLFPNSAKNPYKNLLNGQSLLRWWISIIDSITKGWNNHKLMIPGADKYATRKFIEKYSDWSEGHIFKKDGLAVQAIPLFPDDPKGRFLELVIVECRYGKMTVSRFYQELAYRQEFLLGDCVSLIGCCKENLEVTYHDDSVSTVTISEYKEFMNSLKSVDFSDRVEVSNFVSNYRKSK
LANA-H2B inh: blocks KSHV LANA binding to histone H2A/H2B. Q9QR71. cell-free LANA-H2A/H2B peptide, fluorescence polarization. inhibition, % (concentration not given with the values). 320,000 tested, 0.6% active; in the data active = inhibition mostly above about 10%, no sharp cut-off; inactive = mostly below about 6.7%
ALR H2O2 inh: inhibitors of human sulfhydryl oxidase ALR; purified ALR, DTT oxidation, H2O2 HRP-luminol luminescence; inhibition, % (no concentration beside the values); 290,000 tested, 3.8% active;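 active = mean replicate inhibition above about 79%, with every replicate also reaching it, limit read from the data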
Target sequence (P55789 whole entry, looked up): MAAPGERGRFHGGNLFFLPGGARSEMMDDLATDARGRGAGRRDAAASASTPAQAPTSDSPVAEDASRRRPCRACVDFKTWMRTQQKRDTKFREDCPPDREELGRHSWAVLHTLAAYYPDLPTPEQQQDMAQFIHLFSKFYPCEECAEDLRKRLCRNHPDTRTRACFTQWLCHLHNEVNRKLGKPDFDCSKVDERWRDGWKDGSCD
rCAG binder conf: r(CAG) RNA repeat binding, confirmation; TO-PRO-1 dye displacement fluorescence; AID 652065; inhibition, % at 3 µM; 4,300 tested, 70% active; shares compounds with rCAG binder;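 active = inhibition above a per-plate cutoff, the mean inhibition of sample wells plus 3 SD, cut at about 35% in these data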;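 note: loss of TO-PRO-1 fluorescence as compound displaces dye from 1x1 AA loop RNA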
DNA CAG counter: DNA CAG dye complex inhibition counter-screen. shares compounds with rCAG binder. d(CAG) DNA oligo TO-PRO-1 dye displacement, fluorescence. inhibition, % at 3 µM. 4,300 tested, 94% active. AID 652068;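 active = inhibition above its plate's cutoff, the mean test-well inhibition plus 3 SD, cut at about 4.8% in these data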;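 note: hits displace the dye from DNA and so lower well fluorescence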
DNA CAG DR: disrupts DNA CAG TO-PRO-1 complex in dose response | shares compounds with rCAG binder | DNA CAG/GTC duplex TO-PRO-1 dye displacement fluorescence | IC50, µM | 250 tested, 20% active; in the data active = IC50 below about 10 µM
Of the large screens only hits and unclear results are named; the others gave an inactive call (follow-up assays come after a bar, where shown). An excerpt weighted towards active compounds, which were near 5.9% of everything screened.

O=C(COc1ccc2c3c(c(=O)oc2c1)CCCC3)NCCN1CCOCC1	none (no result: rCAG binder, PRMT1 FP inh)
COc1ccc(OC)c(/C=C2\SC(=S)N(C(C(=O)O)c3ccccc3)C2=O)c1 (stereo not drawn)	rCAG binder 54.6, Rtt109 Vps75 65.5 (no result: ALR H2O2 inh) | rCAG binder conf 77.3 | DNA CAG counter 44.2
Cc1noc(NS(=O)(=O)c2ccc(NC(=O)c3oc4ccc(Cl)cc4c3C)cc2)c1C	rCAG binder 87.9, ALR H2O2 inh 98.2 | rCAG binder conf 84.8 | DNA CAG counter 47.6
COC(=O)Cc1nnn2c1[C@H](C)[C@H](c1ccccc1Br)OC[C@@H]2c1ccccc1	none (no result: ABHD5 PLIN5 PPI, Rtt109 Vps75, LANA-H2B inh, ALR H2O2 inh)
C=CCN1C=C(C(=O)OCC)C(=O)CC1	none (no result: ABHD5 PLIN5 PPI, Rtt109 Vps75, LANA-H2B inh, ALR H2O2 inh)
CC1CN(C(=O)c2cccc(S(=O)(=O)Nc3cc(Cl)ccc3Cl)c2)CC(C)O1 (stereo not drawn)	rCAG binder 41 | rCAG binder conf inactive | DNA CAG counter 5.5
COC(=O)c1ccc2nc(-c3ccc(Cl)cc3)c(Cc3ccccc3)n2c1	none (no result: ABHD5 PLIN5 PPI, Rtt109 Vps75, LANA-H2B inh, ALR H2O2 inh)
CS(=O)(=O)Nc1ccc(C(=O)NCCSCc2ccco2)cc1	none
O=C1C2Sc3[nH]c(=O)sc3C(c3ccccc3)C2C(=O)N1c1ccc(Cl)cc1 (stereo not drawn)	rCAG binder 35.9 | rCAG binder conf inactive | DNA CAG counter 8.7
CCOC(=O)c1c(CC(C)C)csc1NC(C)=O	none
O=C(O)CSc1nnc(COc2cccc3ccccc23)n1Cc1ccccc1	rCAG binder 38.5 (no result: ALR H2O2 inh) | rCAG binder conf 42.6 | DNA CAG counter 10.6
CCCCCCCCCCCC(=O)NC(Cc1ccc(OC)c([N+](=O)[O-])c1)C(=O)O (stereo not drawn)	rCAG binder 44.2 | rCAG binder conf 42.8 | DNA CAG counter 9.2
CNc1ccc(Br)cc(C(=O)/C=C/c2ccc(OC)cc2OC)c1=O	none
COc1cccc(/C=C2\SC(=S)N(C(Cc3ccccc3)C(=O)O)C2=O)c1 (stereo not drawn)	rCAG binder 68.6 | rCAG binder conf 77.9 | DNA CAG counter 30.6 | DNA CAG DR inactive
CCN(CC)C(=O)C1=C(C)N(CCCN2CCCC2=O)C(=O)C(CC(=O)NCCCN(C)C)C1 (stereo not drawn)	none (no result: Rtt109 Vps75, LANA-H2B inh, ALR H2O2 inh)
CCOc1ccc(N=C2SC(C(=O)Nc3ccccc3C#N)C(N)=C2C(=O)Nc2ccc(Cl)cc2)cc1 (stereo not drawn)	rCAG binder 38.6 | rCAG binder conf inactive | DNA CAG counter 16.5
COCCn1c(SCC(=O)N2CCN(c3ccccc3)CC2)nc2c(c1=O)SC(C)C2 (stereo not drawn)	none
COc1cc(O)c(C(C)=O)cc1OC	none
Cc1ccc(-c2nn(CCC(=O)O)cc2/C=C\C(=O)c2ccc(Br)cc2)cc1	rCAG binder 68.2, ALR H2O2 inh 97.4 | rCAG binder conf 73.9 | DNA CAG counter 31.9 | DNA CAG DR inactive
CC1=C2CCCC[C@@]23C2C(=O)N(C)C(=O)[C@@H]2ON3OC1 (stereo partly drawn)	none (no result: Rtt109 Vps75, LANA-H2B inh, ALR H2O2 inh)
CC(=O)NS(=O)(=O)c1ccc(NC(=O)/C=C/c2cn(-c3ccccc3)nc2-c2ccccc2)cc1	rCAG binder 87, ALR H2O2 inh 98 | rCAG binder conf 86 | DNA CAG counter 66
C=CCSc1nsc(NC(=O)Nc2ccc(F)cc2)n1	rCAG binder 69 | rCAG binder conf inactive | DNA CAG counter 20
Cc1ccc([N+](=O)[O-])cc1S(=O)(=O)Nc1cccc(S(=O)(=O)Nc2ccccc2C(=O)O)c1	rCAG binder 45.8 | rCAG binder conf 37.6 | DNA CAG counter 9.3
CC(C)C[C@H]1CN(CCCC[C@H]2CNC(=O)C(=O)N2CCc2ccc(O)cc2)C(=O)C(=O)N1CCc1ccc(O)cc1	none (no result: Rtt109 Vps75, LANA-H2B inh, ALR H2O2 inh)
CCOC(=O)C1=C(C)N=c2s/c(=C/c3ccc(OCC(=O)O)cc3)c(=O)n2C1c1cc(OC)c(OC)c(OC)c1 (stereo not drawn)	rCAG binder 42, Rtt109 Vps75 68 | rCAG binder conf 74 | DNA CAG counter 37
COc1cc(NC(=O)CCc2nnc3ccc(N4CCCCC4)nn23)cc(OC)c1OC	none
CCOC(=O)C1=NOC(C(=O)Nc2cc(C)cc(C)c2)(C(=O)C2CC2)C1 (stereo not drawn)	none (no result: ABHD5 PLIN5 PPI, Rtt109 Vps75, LANA-H2B inh, ALR H2O2 inh)
Cc1ccc(Cc2c(-c3ccc(Br)cc3)nc3ccc(Cl)cn23)cc1	rCAG binder 41 (no result: Rtt109 Vps75, LANA-H2B inh, ALR H2O2 inh) | rCAG binder conf inactive | DNA CAG counter 10
O=C(Cn1c(=O)cnc2ccccc21)Nc1cccc(S(=O)(=O)N2CCCCC2)c1	none
COc1ccccc1C(=O)NC1CCCCN(Cc2ccc(Cl)cc2)C1=O (stereo not drawn)	none (no result: ABHD5 PLIN5 PPI, Rtt109 Vps75, LANA-H2B inh, ALR H2O2 inh)
CC1(C(=O)NS(=O)(=O)c2ccc(Cl)cc2)CCN1C(=O)Cc1ccc(-c2ccccc2)cc1 (stereo not drawn)	rCAG binder 66 (no result: Rtt109 Vps75, LANA-H2B inh, ALR H2O2 inh) | rCAG binder conf 64 | DNA CAG counter 23
CN(CCNC(=O)c1cccc(N2CCCC2=O)c1)Cc1ccccc1	none
Cc1[nH]c2ccccc2c1/C=N/Nc1ccc([N+](=O)[O-])cc1	rCAG binder 56.4 | rCAG binder conf inactive | DNA CAG counter 20.6
CC(OC(=O)c1ccc(S(=O)(=O)N(C)c2ccccc2)cc1)C(=O)NCCC1=CCCCC1 (stereo not drawn)	none (no result: ALR H2O2 inh)
COc1cc(/C=C/c2ccc3c(Br)cc(Br)c(O)c3n2)ccc1O	rCAG binder 39 | rCAG binder conf 39 | DNA CAG counter 20
COc1ccc(S(=O)(=O)N2CCCCCC2)cc1NS(=O)(=O)c1cc(C(=O)O)cc(C)c1C	rCAG binder 46.6 | rCAG binder conf inactive | DNA CAG counter 5.9
CCc1nc2ccc(C(=O)NCCNC(C)=O)cn2c1N(CC)CCOC	none (no result: Rtt109 Vps75, LANA-H2B inh, ALR H2O2 inh)
COCCCn1cc(CN2CC=CS2(=O)=O)nn1	none (no result: ABHD5 PLIN5 PPI, Rtt109 Vps75, LANA-H2B inh, ALR H2O2 inh)
C[C@@H]1CN([C@@H](C)CO)C(=O)CCCn2cc(nn2)CO[C@H]1CN(C)C(=O)C1CC1	none (no result: ABHD5 PLIN5 PPI, Rtt109 Vps75, LANA-H2B inh, ALR H2O2 inh)
O=C(Nc1ccc(C(O)(C(F)(F)F)C(F)(F)F)cc1)c1c(F)cccc1F	none (no result: rCAG binder, ABHD5 PLIN5 PPI, Rtt109 Vps75, LANA-H2B inh, ALR H2O2 inh)
COc1cc([N+](=O)[O-])cc(/C=C2/SC(=S)N(Cc3ccccc3)C2=O)c1O	rCAG binder 79, PRMT1 FP inh 21, ALR H2O2 inh 97 | rCAG binder conf 95 | DNA CAG counter 85
Cc1ccc(S(=O)(=O)NC(=O)COc2cc(C)ccc2C(C)C)cc1	rCAG binder 36 | rCAG binder conf inactive | DNA CAG counter inactive
CC(C)C(N)c1csc(NC(=O)Nc2cccc(Cl)c2)n1 (stereo not drawn)	rCAG binder 44 (no result: Rtt109 Vps75, LANA-H2B inh, ALR H2O2 inh) | rCAG binder conf 51 | DNA CAG counter 8.4
COC(=O)[C@@]12CCCCC3=C1N(CCC3)C(=O)[C@H]2CC(=O)NCCc1ccccc1OC	none (no result: ABHD5 PLIN5 PPI, Rtt109 Vps75, LANA-H2B inh, ALR H2O2 inh)
CC(C)OC(=O)c1c(NC(=O)C2CC=CCC2C(=O)O)sc2c1CCCCC2 (stereo not drawn)	rCAG binder 56 | rCAG binder conf 68 | DNA CAG counter 22
